According to PubChem BioAssay AID1347165 (National Center for Advancing Translational Sciences (NCATS), 2019):
Screen size: about 220,000 compounds; about 5,700 (2.6%) were called active. Roughly 18% stayed inconclusive and do not appear here. Calls come from the whole dose curve; as a rule, active = well fitted inhibition curve with a large enough effect; inconclusive = small, poorly fitted or top-dose-only effect; inactive = no such curve, though single readings can be large or run the other way. The list comes from a sample in which actives are over-represented; it also holds similar structures and randomly drawn compounds.

target: Lysine-specific demethylase 5B (Homo sapiens) (UniProt Q9UGL1); test: Primary screen for KDM5B Histone Demethylases FDH-coupled qHTS; settings: FDH-coupled NADH fluorescence (FDH is formaldehyde dehydrogenase); series mostly up to 57.7 µM; activity change, negative = inhibition: at the top concentration; note: nearly all actives have a fitted effect of over 70% in size; for activity change, negative = inhibition: 0% is about no effect
Sequence (Q9UGL1 whole entry, looked up): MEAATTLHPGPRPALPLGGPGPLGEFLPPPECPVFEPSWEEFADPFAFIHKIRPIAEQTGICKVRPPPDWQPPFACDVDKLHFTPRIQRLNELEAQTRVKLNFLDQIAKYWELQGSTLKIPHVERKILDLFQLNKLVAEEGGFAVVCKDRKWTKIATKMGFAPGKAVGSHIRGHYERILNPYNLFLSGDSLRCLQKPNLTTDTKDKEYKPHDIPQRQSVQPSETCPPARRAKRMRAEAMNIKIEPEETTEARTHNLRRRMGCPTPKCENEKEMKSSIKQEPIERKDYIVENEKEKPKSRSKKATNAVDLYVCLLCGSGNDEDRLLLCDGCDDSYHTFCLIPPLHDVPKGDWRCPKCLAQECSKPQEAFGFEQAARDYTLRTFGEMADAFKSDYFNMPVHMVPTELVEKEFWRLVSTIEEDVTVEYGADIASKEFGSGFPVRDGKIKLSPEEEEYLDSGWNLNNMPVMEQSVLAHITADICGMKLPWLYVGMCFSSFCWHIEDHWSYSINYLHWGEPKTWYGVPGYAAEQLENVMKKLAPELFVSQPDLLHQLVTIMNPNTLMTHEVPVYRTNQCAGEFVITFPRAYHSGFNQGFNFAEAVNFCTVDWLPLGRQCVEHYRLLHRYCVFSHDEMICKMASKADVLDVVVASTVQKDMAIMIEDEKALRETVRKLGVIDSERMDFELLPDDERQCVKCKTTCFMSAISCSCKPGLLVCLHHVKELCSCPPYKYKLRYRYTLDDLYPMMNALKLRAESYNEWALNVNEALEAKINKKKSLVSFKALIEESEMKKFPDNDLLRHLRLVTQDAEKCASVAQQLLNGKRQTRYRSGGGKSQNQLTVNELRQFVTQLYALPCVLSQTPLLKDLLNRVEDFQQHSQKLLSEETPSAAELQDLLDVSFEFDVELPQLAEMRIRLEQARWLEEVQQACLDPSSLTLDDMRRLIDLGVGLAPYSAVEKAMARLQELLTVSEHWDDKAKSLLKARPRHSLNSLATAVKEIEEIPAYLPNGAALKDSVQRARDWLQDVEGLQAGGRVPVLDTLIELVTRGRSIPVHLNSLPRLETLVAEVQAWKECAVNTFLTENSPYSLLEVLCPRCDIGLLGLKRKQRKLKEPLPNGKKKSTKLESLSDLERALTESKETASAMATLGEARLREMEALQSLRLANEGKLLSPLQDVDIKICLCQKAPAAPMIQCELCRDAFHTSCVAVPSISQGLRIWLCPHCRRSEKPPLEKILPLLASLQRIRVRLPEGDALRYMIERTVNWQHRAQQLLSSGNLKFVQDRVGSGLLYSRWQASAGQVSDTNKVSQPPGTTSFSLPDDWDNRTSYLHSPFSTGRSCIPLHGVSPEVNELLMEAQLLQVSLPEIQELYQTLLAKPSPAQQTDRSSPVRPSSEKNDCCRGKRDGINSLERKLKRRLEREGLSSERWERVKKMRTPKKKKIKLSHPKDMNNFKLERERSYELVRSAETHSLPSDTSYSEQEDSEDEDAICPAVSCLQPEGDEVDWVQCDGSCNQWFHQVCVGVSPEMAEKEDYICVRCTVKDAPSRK
Summary of the method: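 KDM5BΔAP (200 nM final) in 50 mM HEPES pH 7.5, 0.01% Tween-20 was preincubated 10 min at RT with compound over a concentration range. Substrate mix (H3K4me3 12.5 µM, α-KG 25 µM, Fe²⁺, ascorbate, NAD⁺, FDH) was added, and NADH fluorescence change over 30 min gave dose-response curves.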
Potency is the fitted concentration of half-maximal effect.

Compound | activity change, negative = inhibition | Potency
COc1ccccc1OCCNC(=O)c1cn2ccnc(-c3ccc(C)cc3)c2n1 | – | 28.2 µM (active)
COCC1CCN(C(=O)c2ccc3oc(Cc4ccccc4)nc3c2)C1 (centres undefined) | 30.4% (inactive) | –
C=CCNC(=O)c1cn2c(n1)CN(C(=O)c1ccccc1F)CC2 | 14.7% [at 149 µM] (inactive) | –
Cc1cc(N2CCC(NC(=O)c3ccc(N(C)C)cc3)C2=O)ccc1F (centres undefined) | 14% (inactive) | –
Cc1cc(N)n(CC(=O)N[C@@H]2COCC[C@@H]2OCc2c(C)noc2C)n1 | -15.9% (inactive) | –
CN(Cc1nccn1C)C(=O)c1cc(CN2CCC(Cc3ccccc3)CC2)on1 | -7.68% (inactive) | –
Cc1ccccc1NC(=S)NNC=O | 26.2% (inactive) | –
O=C(Nc1cccn2nc(C3CCC3)nc12)c1cccc(F)c1 | -13.1% (inactive) | –
COCCOc1ncccc1-c1noc([C@@H]2CCCN2CC(C)(C)C)n1 | -25.1% [at 86.2 µM] (inactive) | –
O=C(NC1CCCCC1)c1cc(C2CC2)on1 | 20.7% (inactive) | –
Cc1cccc(C(=O)N2CCCC(C(=O)N3CCN(c4ccccn4)CC3)CCNC(=O)CC2)c1 (centres undefined) | – | 15.8 µM (active)
Cc1ccccc1CNC(=O)CN1C(=O)C2(CCNCC2)Nc2ccccc21 | – | 14.1 µM (active)
Cc1csc2nc(COc3ccc(NC(=O)C4CCCCC4)cc3)cc(=O)n12 | -1% (inactive) | –
CN(C)C[C@@H]1CN(c2ncccn2)C[C@H]1NC(=O)c1cc(Cl)ccc1F | – | 31.6 µM (active)
CN1C[C@@H](NC(=O)c2ccccc2)C[C@H]1c1nc(-c2ccccc2)no1 | -15.2% [at 86.2 µM] (inactive) | –
Cc1ccc(-c2nc(C(=O)N(C)Cc3ccccc3)no2)cc1 | -21.9% (inactive) | –
O=C1CC(c2ccc(C(F)(F)F)cc2)c2sc(C(=O)O)c(-c3ccccc3)c2N1 (centres undefined) | 12.2% (inactive) | –
Cc1ccc(-c2nnc3ccc(-c4ccoc4)nn23)nc1 | – | 31.6 µM (active)
CC1CNC(C)(C)C(O)C1 (centres undefined) | 22.2% (inactive) | –
COC(=O)c1cccc(N(CC(=O)NCC2CCCO2)C(=O)CCC(=O)Nc2cc(C)on2)c1 (centres undefined) | 10.2% (inactive) | –
COc1ccc(S(=O)(=O)N2CCCC(C(=O)NCCCn3ccnc3)C2)cc1OC (centres undefined) | 15.5% (inactive) | –
O=C(Cn1ccn2nc(-c3ccc(F)cc3)c(CO)c2c1=O)NC1CCCC1 | -16.7% (inactive) | –

Compound | activity change, negative = inhibition | Potency
CC(C)(C)c1ccc(C(=O)Nc2nc3c(s2)C[C@@H]2[C@](C)(CO)[C@H](O)CC[C@@]2(C)[C@@H]3CC(=O)NCc2cccs2)cc1 | – | 14.1 µM (active)
C=CCn1c(SCc2coc(-c3cccc(Cl)c3)n2)nnc1C1CCS(=O)(=O)C1 (centres undefined) | -12.8% (inactive) | –
Cc1ccc(NC(=O)c2ccc(F)cc2Cl)nc1 | -6.56% (inactive) | –
O=C(c1ccccc1)c1ccc(C(=O)N2CCN(c3ccccc3)CC2)cc1 | -3.85% (inactive) | –
CCn1cnnc1CC1CCN(C(=O)C2CCN(Cc3nc(-c4cccc(C)c4)oc3C)CC2)CC1 | -9.74% (inactive) | –
O=C(c1cnc(N2CCCCC2)c2ccccc12)N1CCN(c2ccccn2)CC1 | -0.794% (inactive) | –
COc1ccc(CNC(=O)NCC(=O)N2CCCCCCNC(=O)CC2c2ccccc2)cc1 (centres undefined) | 10.8% (inactive) | –
CCN(c1ccc(NC(=O)c2nccnc2N)cc1)C(C)C | -22.1% (inactive) | –
COc1ccc(-c2[nH]nc3ncc(-c4cn[nH]c4)nc23)cc1F | -28.7% [at 86.2 µM] (inactive) | –
COc1ccc2cc(-c3[nH]ncc3CN3CCN(c4cccc(C)n4)CC3)ccc2c1 | – | 28.2 µM (active)
Fc1ccc(Cc2nc3nccc(-c4cc5ccccc5o4)n3n2)cc1 | -345% (inactive) | –
Cc1nc(N(C)C)ncc1C(=O)N[C@@H]1CCOC[C@H]1Oc1ccccn1 | – | 25.1 µM (active)
COc1ccc(OC2CCN(C(C)=O)CC2)c(C(=O)NCCc2ccccc2OC)c1 | – | 25.1 µM (active)
CN(CCc1ccccn1)C(=O)c1ccc(OC2CCN(CCc3ccccc3)CC2)cc1 | -6.05% (inactive) | –
CNS(=O)(=O)c1ccc(NC(=O)Nc2ccc3c(c2)OCO3)cc1 | 5.61% (inactive) | –
O=C(NCCc1ccc(Cl)cc1)c1ccc2nccn2c1 | – | 112 µM (active)
O=C1CC(c2nc(-c3ccc(Oc4ccccc4)cc3)no2)CN1c1ccccc1 (centres undefined) | 21.5% (inactive) | –
NC(Cc1ccccc1)(Cc1ccccc1)C(=O)O | 5.7% (inactive) | –
COc1ccccc1C(=O)N1CCCC2(C1)Nc1cccnc1NC2=NCc1ccccc1 (centres undefined) | – | 28.2 µM (active)
COC[C@@H]1CN(c2ncccn2)C[C@H]1C(=O)Nc1ccncc1 | – | 20 µM (active)
CN(Cc1cccs1)C(=O)Cc1c[nH]c2ccccc12 | 2.68% (inactive) | –
CN1C(=O)CC(C(=O)O)C12CCN(CCc1ccccn1)CC2 (centres undefined) | 25.7% (inactive) | –

Compound | activity change, negative = inhibition | Potency
COc1cccc(CC(=O)NC2CCN(c3cc(-c4ccc(F)cc4)[nH]n3)C2)c1 (centres undefined) | – | 7.94 µM (active)
CC1(C)CC(=O)C/C(=N/NC(=O)c2ccccc2Br)C1 | 12.7% (inactive) | –
CC(C)NC(=O)NCC1Cn2cccc2C(=O)N1Cc1ccccc1 (centres undefined) | -21.5% (inactive) | –
CCOc1ccc(CC(=O)N2CCC(Cc3nc(-c4cnccn4)no3)CC2)cc1 | 14.8% (inactive) | –
COC(=O)CC1c2cc(OC)c(OC)cc2CCN1Cc1nc(CC(C)C)no1 (centres undefined) | -7.43% (inactive) | –
O=C(c1ccoc1)N1CCC(Oc2ncccc2C(=O)N2CCOCC2)C1 (centres undefined) | -12.4% (inactive) | –
COc1c(CNCc2cccnc2N2CCOCC2)c(C)nn1C | -5.58% (inactive) | –
Cc1ccc(CN2CCOc3cc([S+](=O)([O-])N(C)C)ccc3C2)c(F)c1 | -17.1% [at 86.2 µM] (inactive) | –
COc1ccccc1-c1noc(COC(=O)c2ccc3c(c2)NC(=O)CS3)n1 | -20.1% (inactive) | –
O=C(COC(=O)CCc1c[nH]c2ccccc12)NC1CC1 | 0.514% (inactive) | –
COC(=O)[C@H](C)NC(=O)C12CC3CC(CC(C3)C1)C2 | 16.7% (inactive) | –
Cn1c(=O)c2c(nc(SCC(=O)Nc3ccccc3)n2Cc2ccccc2Cl)n(C)c1=O | 12.9% (inactive) | –
FC(F)(F)c1cccc(-c2cc(C3=CCOCC3)c3cncn3c2)c1 | – | 35.5 µM (active)
CNC(=O)[C@@H](Cc1ccccc1)N1CCC[C@H]1C(=O)N1CCC1 | – | 28.2 µM (active)
Cc1ccc(OCCOc2cccc(/C=N/NC(N)=O)c2)cc1 | 10.1% (inactive) | –
O=C(O)CCC(=O)NC1CC2(CCN(C(=O)c3ccccc3)CC2)c2ccccc21 (centres undefined) | 9.24% [at 115 µM] (inactive) | –
CC(C)CNC(=O)NCC1Cn2cccc2C(=O)N1Cc1ccccc1 (centres undefined) | -2.01% (inactive) | –
COc1ccc(CNC(=O)c2ccc(CS(=O)c3ccc(C)cc3)o2)cc1OC (centres undefined) | -8.94% (inactive) | –
O=C(c1ccc(F)cc1)N1CCN(c2cc(-c3ccc(F)cc3)[nH]n2)CC1 | -11.3% (inactive) | –
CN(C)[C@@H]1CN(C(=O)c2cccn2C)CC[C@@H]1CO | 12.6% (inactive) | –
Oc1ccccc1CN1C[C@H](O)C[C@H]1c1nc(Cc2ccc(F)cc2Cl)no1 | 7.24% [at 86.2 µM] (inactive) | –
O=C(Nc1cccc(C(F)(F)F)c1)O[C@@H]1CO[C@H]2[C@@H]1OC[C@@H]2Nc1nccc(-c2ccc3c(c2)OCO3)n1 | – | 31.6 µM (active)

Compound | activity change, negative = inhibition | Potency
COCCSCC(=O)N1CCOC(C)(C)C1 | 26.5% (inactive) | –
CC(=O)N1CCN(Cc2cc(F)ccc2Cl)CC(O)C1 (centres undefined) | -20.1% (inactive) | –
O=C(NCc1ccnc2[nH]ccc12)c1ccccn1 | 5.45% [at 86.2 µM] (inactive) | –
CCC(=O)c1ccc(OC(=O)c2nn(C(C)C)c(=O)c3ccccc23)cc1 | 7.72% (inactive) | –
CCCc1nnc2sc(-c3ccc4c(c3)OCCO4)nn12 | 109% (inactive) | –
COc1ccc(NC(=O)c2cnc3ccccc3n2)c(OC)c1 | -11.9% (inactive) | –
Cc1c(C)[n+](=O)c2ccccc2n1[O-] | -2.24% (inactive) | –
Fc1ccccc1CN1CCNc2cc(Nc3cccnc3)ncc2C1 | -4.83% [at 86.2 µM] (inactive) | –
CCOC(=O)CN1C(=O)C2(CC(=O)Nc3[nH]ncc32)c2ccccc21 (centres undefined) | 5% (inactive) | –
CCOc1ccc(C(=O)N2CC(=O)Nc3ccc(C)cc3C2c2ccccc2)cc1 (centres undefined) | 14.9% (inactive) | –
O=C(O)C/C(=C/c1cccc(Cl)c1)c1nc2ccccc2o1 | -27.5% (inactive) | –
NC(=O)c1ccc(OC2CCN(C(=O)c3ccc(F)cc3)CC2)nc1 | -3.04% (inactive) | –
COCc1nc(C2CCCN(C(=O)CCC3CCCC3)C2)no1 (centres undefined) | -7.38% (inactive) | –
O=C(Cc1ccc(Cl)cc1)NCc1nnc2ccc(-c3ccc(F)cc3)nn12 | – | 25.1 µM (active)
COCC(=O)N(C1CCOCC1)C1CCN(C(=O)c2cccc(OC)c2)CC1 | 20% (inactive) | –
NC(=O)c1cccc(C(=O)N2CCC(c3nc4ccccc4o3)CC2)c1 | -18.1% (inactive) | –
O=C(Nc1c(F)cccc1F)c1cc(-c2ccccn2)nc2ccccc12 | -7.6% (inactive) | –
O=C(O)c1cc(Br)c(Cl)[nH]1 | -0.612% (inactive) | –
Cc1cc(Br)ccc1NC(=O)CN(C)Cc1ncc(-c2ccc(F)cc2)o1 | -15.3% (inactive) | –
CC1(C)CC(=O)C2=C(C1)OC(N)=C(C#N)C2c1ccc(C(F)(F)F)cc1 (centres undefined) | 19.7% (inactive) | –
COc1cccc(NC(=O)Nc2cc(-c3nc4ccccc4o3)ccc2OC)c1 | -15% (inactive) | –
c1cc(N2CCOCC2)ccc1-c1cc(-c2cn[nH]c2)c2cncn2c1 | – | 28.2 µM (active)

Compound | activity change, negative = inhibition | Potency
O=c1oc2ccccc2cc1-c1nc(-c2ccc(F)cc2)no1 | 6.44% (inactive) | –
C=CCNC(=O)c1cn2c(n1)CN([S+](C)(=O)[O-])CC2 | 9.43% [at 149 µM] (inactive) | –
Cc1ccc(Cc2nn3c(SCC(=O)Nc4ccccc4C(F)(F)F)nnc3[nH]c2=O)cc1 | 0.896% (inactive) | –
COc1ccc(C(=O)N2CCCC3(C2)C(=NC2CCCC2)NC(=O)N3c2cc(F)cc(F)c2)cc1 (centres undefined) | 4.12% [at 115 µM] (inactive) | –
COc1ccc(CNC(=O)c2noc(-c3ccc(F)cc3)n2)cc1 | -17.9% (inactive) | –
Cc1ccc(C)n1-c1c(C(=O)NCCN2CCOCC2)sc2ncccc12 | -13.7% (inactive) | –
O=C1CO[C@H](c2ccc(NS(=O)(=O)c3cccc(F)c3)cc2)[C@@H](CO)N1Cc1ccncc1 | 15.3% (inactive) | –
COc1ccc(CC(=O)NC2CCN(c3cc(-c4ccccc4)[nH]n3)CC2)cc1 | 0.366% (inactive) | –
Cc1cnc(CC2CCN(C(=O)c3cccc4[nH]ccc34)CC2)n1CC1CC1 | – | 22.4 µM (active)
Cc1cc(Nc2ccccc2)n2nc(Cc3ccc(Cl)cc3)nc2n1 | 19.8% (inactive) | –
Cc1noc(C)c1-c1nccc2c(=O)cc(N3CCOCC3)oc12 | – | 39.8 µM (active)
COc1ccc(C(=O)NCc2nnc3cc(-c4nc(C)no4)ccn23)cc1 | – | 25.1 µM (active)
CCNC(=O)NC(=O)CSc1nc(-c2ccco2)nc2ccccc12 | -20.4% (inactive) | –
CN(Cc1ccc(F)cc1)C(=O)NCc1ccccn1 | 21.6% (inactive) | –
COc1cccc(CN2Cc3nc(-c4cc(F)cc(F)c4)ccc3OCC2=O)c1 | -26.2% [at 86.2 µM] (inactive) | –
CN1CCN([C@H]2CCN(C(=O)Cc3cccc(O)c3)C[C@H]2CCCO)CC1 | -8.3% (inactive) | –
O=C(O)CC1C(=O)NCCN1Cc1ccc(Cl)c(F)c1 (centres undefined) | -18.6% (inactive) | –
Cc1cccc(C(=O)N2CCN(S(=O)(=O)N3CCCCC3)CC2)c1 | 32.8% (inactive) | –
CCOc1ccccc1CN1CCC2(CCN(C(=O)c3cccc(Cl)c3)CC2)Oc2ccccc21 | – | 25.1 µM (active)
COc1ccccc1C(=O)Nc1ccnn1C1CCN(Cc2cnn(C)c2)CC1 | 9.36% (inactive) | –
Cc1c(Cl)cccc1NC(=S)NCCSc1ccc(Cl)cc1 | -3.71% (inactive) | –
